Source: PubChem BioAssay AID1240 (Sanford-Burnham Center for Chemical Genomics, 2008)
Screen size: about 50,000 compounds; about 800 (1.6%) showed an effect of 50% or more. The entries come from a sample that favours strong results as a whole.

target: Bcl-2-like protein 10 (Homo sapiens) (UniProt Q9HD36); experiment: Phenotype converters, Bcl-B/TR3 peptide binding displacement, primary biochemical FP (AID 1240); conditions: GST-Bcl-B / FITC-TR3 peptide fluorescence polarization; stronger effect = higher value; compound at 3.75 mg/L;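 further: 0% = Bcl-B with tracer peptide and DMSO and 100% = tracer peptide lacking Bcl-B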
Sequence (Q9HD36 whole entry, looked up): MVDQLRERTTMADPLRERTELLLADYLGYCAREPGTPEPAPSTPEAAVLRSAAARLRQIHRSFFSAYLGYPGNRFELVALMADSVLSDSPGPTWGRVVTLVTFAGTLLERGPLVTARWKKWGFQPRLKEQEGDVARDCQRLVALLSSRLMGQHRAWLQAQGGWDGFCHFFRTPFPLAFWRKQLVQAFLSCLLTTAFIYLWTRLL

SMILES	displacement [%]
CCOC(=O)c1ccc(-c2ccc(/C=C3/SC(N)=NC3=O)o2)cc1	-27.3
COc1ccc(/C=C/C(=O)NC(=S)Nc2ccc(I)cc2)cc1	14.3
COc1ccccc1-c1coc2cc(OC(=O)c3cccc(Cl)c3)ccc2c1=O	6.5
CCOC(=O)C1=C(O)/C(=C/c2ccc(F)cc2)SC1=Nc1ccccc1	-10.3
COc1ccc(NC(=O)CCN2C(=O)/C(=C\c3cccc(OC)c3)SC2=S)cc1	-5.5
O=c1c2c3c(sc2[nH]c(=S)n1-c1ccccc1)CCC3	-2.5
O=C(COc1ccc(Cl)cc1Cl)OCc1ccccc1	-9.2
Cc1c(C(=O)Nc2ccc(Cl)cn2)oc2ccccc12	15.4
CCOC(=O)c1c(NC(=O)CC2Nc3cc(C)c(C)cc3NC2=O)sc2c1CCCC2 (centres undefined)	48.8
Cc1cc(N2C(=O)NC(=O)/C(=C\c3ccc(N4CCCCC4)o3)C2=O)ccc1Br	55.5
O=C(c1ccccc1)N1CCN(Cc2cccc(Oc3ccccc3)c2)CC1	-8.8
O=C(O)CCC(=O)Nc1ccc2nn(-c3ccccc3)nc2c1	3.6
COc1ccc(Cl)cc1C(=O)Nc1cccc2nsnc12	12.8
CCn1cc(C(=O)NN)c(=O)c2cc(F)c(N3CCCCC3)cc21	17.4
Cc1c(C(=O)O)cccc1-n1c(C)ccc1C	85.4
COC(=O)CCN1C(=O)/C(=C\c2cc(Br)c(O)c(OC)c2)SC1=S	53.8
COc1cc(C(=O)O)c(-n2c(C)ccc2C)cc1OC	74.7
NC1=NC(=O)/C(=C/c2ccc(Br)cc2)S1	3.7
CCC1=NN2C(=N)/C(=C/c3ccc(-c4ccc([N+](=O)[O-])cc4Br)o3)C(=O)N=C2S1	4
Cc1cc(NC(=O)CCN2C(=O)/C(=C/c3ccc(F)cc3)SC2=S)no1	19
CN(C)c1ccnc2sc(C(=O)c3ccc(Br)cc3)c(N)c12	10
O=C(N/N=C/c1cc(Cl)ccc1OCc1c(F)cccc1Cl)c1cccnc1	-2
O=c1[nH]c2ccc(Nc3nc4ccccc4nc3NS(=O)(=O)c3ccc(Cl)cc3)cc2[nH]1	102
CSc1ccc(/C=N/NC(=O)c2cc(C)[nH]n2)cc1	3.8
Cc1cc([N+](=O)[O-])ccc1-c1ccc(C(=O)Nc2ccc(-c3nc4ccccc4o3)c(O)c2)o1	10.8

SMILES	displacement [%]
COc1ccc(NC(=O)C(=O)NCc2ccc(C)cc2)c(OC)c1	10.4
CCOC(=O)C1=C(c2ccccc2)N=c2s/c(=C\c3cccnc3)c(=O)n2C1c1cccc(OC)c1OC (centres undefined)	5.1
O=C1/C(=C/C=C/c2ccccc2)SC(=S)N1C1CCS(=O)(=O)C1 (centres undefined)	56.9
Cc1c(Cl)cccc1NC1C=CS(=O)(=O)C1 (centres undefined)	14
Cc1ccc(-c2noc(COc3ccc4ccccc4c3)n2)cc1	11
COc1ccc(C2/C(=C(\O)c3ccc(F)cc3)C(=O)C(=O)N2c2nncs2)cc1 (centres undefined)	11
COc1ccc(OC)c(/C=C2/SC(=S)N(CNc3cccc(Cl)c3)C2=O)c1	57
CCOc1ccc(N2C(=O)S/C(=C\c3ccccc3OC)C2=O)cc1	32.7
Cc1ccccc1-c1cc(C(=O)N2CCOCC2)c2ccccc2n1	4
O=C(NCCCc1ccccc1)c1ccccc1	-1.3
CCOc1ccc(NC(=O)CC2S/C(=N\N=C(/C)c3cccc(NC(C)=O)c3)NC2=O)cc1 (centres undefined)	-11
COc1ccccc1/C=c1/sc2nc(-c3ccc(Cl)cc3Cl)nn2c1=O	7.3
O=[N+]([O-])c1ccc(N2CCN(S(=O)(=O)c3ccccc3)CC2)cc1NCCc1ccccc1	7.8
O=[N+]([O-])c1cccc(Cl)c1N1CCOCC1	3.9
CCCC(C)NC(=O)c1ccc(Cl)c([N+](=O)[O-])c1 (centres undefined)	-0.1
COc1ccc(/C=C/C(=O)c2ccc([N+](=O)[O-])cc2)cc1	105
CC(=O)NC1=NC(=O)/C(=C\c2ccc(N(C)C)cc2)S1	-23.2
CC(=NCCc1ccccc1)c1c(C(F)(F)F)[nH]n(-c2nc3ccccc3s2)c1=O	-8.3
CCOC(=O)/C(C#N)=C\c1ccc(F)cc1	2.3
COc1cc(CN=Cc2c(O)n(-c3ccc(F)cc3)c(=O)[nH]c2=O)cc(OC)c1	84.7
COc1cc(/C=C2\C(=O)NN(c3ccccc3)C2=O)ccc1OCc1ccccc1F	8.9
Cc1occc1C(=O)N/N=C/c1ccc(O)cc1O	78.5
CC(=O)N/N=C/c1cc(C)n(-c2ccc(Cl)cc2Cl)c1C	-7.1
CCOC(=O)C1=C(C)N=c2s/c(=C\c3ccc(Br)o3)c(=O)n2C1c1ccc(F)cc1 (centres undefined)	11.2
O=C(CCCN1C(=O)/C(=C\c2ccc(F)cc2)SC1=S)Nc1ccccc1O	-12.5

SMILES	displacement [%]
Cc1ccccc1NC(=O)c1c(N)sc2c1CCCC2	12.7
COc1ccccc1/C=C1/C(=O)NC(=O)N(c2ccccc2OC)C1=O	-2.3
COc1cc(C(=O)N2CCN(Cc3cccc(Oc4ccccc4)c3)CC2)cc(OC)c1OC	132
O=C1/C(=C/c2ccc3c(c2)OCO3)SC(=S)N1Cc1ccco1	94.5
Cc1no[n+]([O-])c1COc1ccc(C=C2C(=O)NC(=O)NC2=O)cc1	2.5
COC(=O)c1cc(C(=O)N2CCCC2)cc([N+](=O)[O-])c1	12.7
CCOc1ccc(/C=C2\SC(=S)N(CCC(=O)Nc3ccccn3)C2=O)cc1	-4.3
COc1ccc(-c2noc(-c3ccc(C)c([N+](=O)[O-])c3)n2)cc1OC	54.4
COc1ccc(Cl)cc1NC(=O)c1cc(-c2cccs2)nc2ccccc12	8.5
CCOC(=O)C1=C(O)/C(=C\c2ccc(OC)cc2)N=C1C	4.4
Cc1cc(/C=C2/NC(=S)NC2=O)c(-c2ccccc2)n1-c1ccccc1	-14.7
Cc1c(/C=C2\C(=O)NC(=O)N(c3ccc(Cl)cc3)C2=O)c2ccccc2n1C	104
CC(C)(C)c1ccc(C2/C(=C(\O)c3ccc(F)cc3)C(=O)C(=O)N2c2nncs2)cc1 (centres undefined)	11.3
CCOC(=O)C12CC3CC(CC(C3)C1)C2	-12.2
Cc1cc(/C=N/O)c(C)n1-c1ccc(F)cc1	12.6
CCOC(=O)c1ccc(-c2ccc(/C=C3/SC(=S)N(CC)C3=O)o2)cc1	31
N#Cc1c(NC(=O)c2ccc(S(=O)(=O)c3ccccc3)cc2)sc2c1CCCC2	83.9
O=C1OC(c2ccccc2F)=N/C1=C\c1cccc(I)c1	-0.4
O=C1C(=Cc2ccccc2)C(=O)c2ccccc21	17.6
COc1ccc(CCN2C(=O)C3C4c5ccccc5C(C)(c5ccccc54)C3C2=O)cc1OC (centres undefined)	-1.3
Cc1ccc(NC(=O)CN(c2ccc(Oc3ccccc3)cc2)S(C)(=O)=O)cc1	5.1
O=C(Oc1ccc(Cl)cc1)c1cccc(S(=O)(=O)N2CCOCC2)c1	-8.4
COc1ccc(-n2c(O)c(C=Nc3cccc(Cl)c3)c(=O)[nH]c2=O)cc1	14.2
CCOC(=O)c1ccc(-c2ccc(/C=C3/C(=O)NN(c4cccc(Cl)c4)C3=O)o2)cc1	-1.9
